In all, about 360,000 compounds went through this assay and about 420 (0.12%) were called active. For the sample, actives were picked, then their nearest neighbours and some compounds at random. A number with no mark means an inactive call. Cut-off read from the data, not from the text of the source: active = inhibition above about 30%; inconclusive = no clear call, values can overlap the other calls; inactive = below that.

Chain of Lethal factor (Bacillus anthracis) (P15917 whole entry, looked up): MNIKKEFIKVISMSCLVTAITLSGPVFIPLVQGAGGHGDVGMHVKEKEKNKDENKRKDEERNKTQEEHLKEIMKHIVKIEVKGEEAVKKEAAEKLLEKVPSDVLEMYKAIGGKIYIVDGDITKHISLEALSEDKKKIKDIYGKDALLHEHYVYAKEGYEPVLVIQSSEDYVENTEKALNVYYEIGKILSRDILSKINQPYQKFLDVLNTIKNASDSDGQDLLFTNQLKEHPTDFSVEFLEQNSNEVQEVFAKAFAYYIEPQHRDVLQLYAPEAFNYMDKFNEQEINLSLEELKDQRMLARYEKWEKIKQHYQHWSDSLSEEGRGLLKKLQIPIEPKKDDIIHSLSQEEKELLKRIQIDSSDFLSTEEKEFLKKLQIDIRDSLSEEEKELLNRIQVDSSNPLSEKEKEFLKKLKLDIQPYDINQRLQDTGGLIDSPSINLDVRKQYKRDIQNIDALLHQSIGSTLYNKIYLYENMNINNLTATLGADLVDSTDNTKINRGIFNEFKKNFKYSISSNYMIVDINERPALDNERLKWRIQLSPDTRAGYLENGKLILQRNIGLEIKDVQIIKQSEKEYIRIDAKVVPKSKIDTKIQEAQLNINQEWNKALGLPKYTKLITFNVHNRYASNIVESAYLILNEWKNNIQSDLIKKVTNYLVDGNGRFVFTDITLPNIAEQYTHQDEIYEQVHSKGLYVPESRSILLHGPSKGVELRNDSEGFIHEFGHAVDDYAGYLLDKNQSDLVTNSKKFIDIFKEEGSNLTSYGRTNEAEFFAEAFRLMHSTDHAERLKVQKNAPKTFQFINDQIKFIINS

The test concerns the target Lethal factor (Bacillus anthracis) (UniProt P15917). The test can be described thus: Bacillus anthracis LF protease inhibitors, primary screen, biochemical, multiplex microsphere, MLPCN library (AID 588501). Note: plate controls were buffer without enzyme for full effect and enzyme alone for no effect. Particulars: multiplex microsphere protease cleavage assay, at 10 µM, active compounds read high.
For the compound `CC1=NNC(=O)C1CCC(=O)N/N=C\c1ccc(Cl)c(Cl)c1` (stereo not drawn), the inhibition was -7.6%.
Regarding `Cc1onc(-c2ccccc2Cl)c1C(=O)NCCn1ccc2ccccc21`, the inhibition is 53.9% (active).
In the case of `Cn1cc(CCC(=O)N2CCCC(C(=O)c3ccc(C(C)(C)C)cc3)C2)cn1` (stereo not drawn), the inhibition was -0.9%.
For `Clc1ccc(Cn2ncc3c(NCc4cccnc4)ncnc32)cc1` the value was -6.4%; for `O=C(NN1C(=O)C2CCCCC2C1=O)c1ccco1` (stereo not drawn), 15.5%; for `COC(=O)c1ccc(CSc2nc3cc(Cl)ccc3o2)cc1`, -2.5%.
On to `NNc1nc2c(Cl)cccc2s1`, for which the inhibition is -1.6%.
As to `O=C(CCNC(=O)c1ccc([N+](=O)[O-])cc1)Nc1ccccc1N1CCOCC1`, the inhibition was 3.7%.
For `CC(C)NC(=O)COCc1cc(-c2ccc3c(c2)OCO3)on1` the value was -4.5%; for `COc1ccc(CNC(=O)C(NS(=O)(=O)c2cccc3nsnc23)C(C)C)cc1` (stereo not drawn), 0.7%; for `O=C(Nc1nnc(C2CC2)s1)C1=NN(C2CCS(=O)(=O)C2)C(=O)CC1` (stereo not drawn), 1.6%.
As for `Cc1cccc(C)c1NC(=O)CNC(=O)c1ccc(N2CCOCC2)c([N+](=O)[O-])c1`, the inhibition was -3%.
For `O=C(NCc1ccncc1)C(=O)NCC1OCCN1S(=O)(=O)c1ccc(Br)cc1` (stereo not drawn) the value was -6.7%.
To `Cc1ccc(CSCCNC(=O)CN(c2ccc(F)cc2)S(C)(=O)=O)cc1` belongs 3%; to `O=C1N[C@@H](Cc2ccccc2)C(=O)N2[C@@H]3N(S(=O)(=O)c4ccc(F)cc4)c4ccccc4[C@]3(Br)C[C@@H]12`, -0.7%; to `CCn1c(CNC(=O)c2cc(OC)c(OC)c(OC)c2)cc2cc(C)ccc21`, -7.8%.
On to `Cc1ccc2c(c1)C(O)(CC(=O)c1cccnc1)C(=O)N2` (stereo not drawn), for which the inhibition was -1.9%.
As to `CNC[C@H]1Oc2c(NC(=O)C3CCCCC3)cccc2C(=O)N([C@H](C)CO)C[C@@H]1C`, the inhibition is -2.2%.
To `CC(C)N(C(=O)Cn1cc(SCC(=O)N2CCCC2)c2ccccc21)C(C)C` belongs -0.2%; to `COc1cc(/C=C2\SC(=S)N(Nc3ncc(C(F)(F)F)cc3Cl)C2=O)cc(OC)c1OC`, 61.6% (active); to `CCN(CC)C(=O)C1=C(C)N(Cc2ccc(OC)cc2)C(=O)C(CC(=O)NCCCCc2ccccc2)C1` (stereo not drawn), -3.9%.
For `COc1ccc(N(CCC#N)S(=O)(=O)c2ccc(Cl)cc2)cc1` the value was -0.4%; for `C#CCNC(=O)[C@H](Cc1ccc(C(=O)c2ccccc2)cc1)NC(=O)OC(C)(C)C`, -1%; for `CCc1ccc(NC(=O)CS(=O)CC(=O)NCCCc2ccccc2)cc1` (stereo not drawn), -1.4%.
To `CCOCC(=O)NCc1ccc2c(c1)cc(C)n2C` belongs -2.3%.
Regarding `O=c1oc2ccccc2c(CNc2ccccc2)c1[N+](=O)[O-]`, the inhibition was 7.9%.
For `COc1ccc(-c2nc3ccccc3n2CCC(C)C)cc1OC` the value was 0.7%; for `CCn1c(SCC(=O)Nc2ccc(C)cc2)nc2nc3c(cc2c1=O)CCCC3`, -5.9%; for `C=CC[C@H](CC(=O)OC(C)(C)C)C(=O)OC[C@H]1CCCN1C(=O)[C@H](CC=C)CC(=O)N(CCO)Cc1ccccc1`, 1.8%.
In the case of `Cc1ccc(-n2ncc3c2CC(C)(C)CC3NC(=O)CCc2cnn(C)c2)cc1` (stereo not drawn), the inhibition is 3%.
Turning to `CCN(CC(=O)Nc1ccccc1C(F)(F)F)C(=O)CSCc1c(C)noc1C`, the inhibition is 2.2%.
For `COc1ccc(Br)cc1CNCCc1cccc(Cl)c1` the value was 43.6% (active).
To `Cc1ccc(NC(=O)C2CCN(S(=O)(=O)c3ccc4c(c3)NC(=O)CO4)CC2)cc1C` belongs 1.3%.
With `CNC(=O)c1c(NC(NC(=O)c2ccco2)C(=O)c2ccc(Cl)cc2)sc2c1CCCC2` (stereo not drawn), the inhibition is -4.6%.
To `O=C(COC(=O)CNC(=O)C1CCCCC1)Nc1cccc(F)c1` belongs -8.5%.
To `CCC1CCc2c(sc(NC(C)=O)c2C#N)C1` (stereo not drawn) belongs 2.5%.
For `CCCCC(CC)CNC(=O)C(=O)C1C(=O)Nc2ccccc21` (stereo not drawn) the value was -2.2%; for `CCOC(=O)C1CCCN(C(=O)c2ccc(N(C)C)cc2)CC1` (stereo not drawn), -1.5%.
Consider `CC(=O)Nc1ccc(S(=O)(=O)NCC(=O)OCC(=O)c2ccc[nH]2)cc1`, for which the inhibition was 4.9%.
To `CCOc1ccc(CCNC(=O)C2=C(C)C(=O)OC23CCC(C)CC3)cc1OCC` (stereo not drawn) belongs 1.1%; to `O=C(CN1CCOCC1)Nc1c(Cl)cc(Cl)cc1Cl`, 3.3%.
To `Cc1ccc2cc(CCNC(=O)c3c(-c4ccccc4Cl)noc3C)c(=O)[nH]c2c1` belongs -10.3%.
Take `CC(C)[C@@H](NC(=O)OC(C)(C)C)C(=O)NCC1CCC(C(=O)N[C@@H](Cc2ccccc2)C(=O)O)CC1` (stereo partly drawn): the inhibition was 9%.

As a reminder, the inhibition is the relative decrease from the control value, in per cent.
